# Screening results: PubChem, National Center for Advancing Translational Sciences (NCATS)
# Compounds with a hit are over-represented: about 7.3% of the library has one in this group of screens.
# ELG1 genotoxic – genotoxicity induction in ELG1-luciferase HEK293T cells. HEK293T ELG1-luciferase reporter, luminescence, 16 h. Potency, µM (highest dose often 46 µM), without a hit: at the highest dose activity change, positive = activation, usual class: activators. 330,000 compounds, 1.3% hits. AID 504466; also: % of control where 0% means no effect; nearly all actives have a fitted effect of over 60% in size
#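 Cells (2,000/well) expressing the ELG1-luciferase fusion are dosed by pin tool and kept 16 hr at 37 °C, 5% CO2. Signal comes from ONE-Glo luciferase reagent after 30 min at room temperature.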
# uPA surface inh – inhibitors of cell surface uPA generation | cell surface uPA generation assay, qHTS | Potency, µM (doses to about 38.3 µM), for inactives: at the top dose activity change, negative = inhibition, actives largely listed as inhibitors | 330,000 compounds, 0.31% hits | AID 540303; active = well fitted inhibition curve with a large enough effect; inconclusive = small, poorly fitted or top-dose-only effect; inactive = no such curve, though single readings can be large or run the other way; tested in mouse RAW 264.7 cells; also: % is scaled to controls: 0 for no effect and ±100 for the full control effect; nearly all actives have a fitted effect of over 55% in size
# SMN2 splice enh – increases expression of the SMN2 splice variant. HEK293 SMN2-luciferase splicing reporter, luminescence, 30-36 h. Potency, µM (doses to about 46.1 µM), inactives show top-dose activity change, positive = activation, usual class: activators. 210,000 compounds, 2.8% hits. AID 1458; also: % of control where 0% means no effect; nearly all actives have a fitted effect of over 55% in size
#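 qHTS luciferase splicing reporter: luminescence rises when SMN2 exon 7 is included in transfected HEK293 cells. Compound exposure lasted 30-36 h at 37C, with 4.5 mM final sodium butyrate as control, followed by a ONE-Glo read.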
# FLuc counter – counter-screen for miR-21 project: firefly luciferase inhibitors or activators | P08659 | purified FLuc, Km substrates, luminescence inhibition | Potency, µM (top dose mostly 57.5 µM), for the others: top-dose activity change, negative = inhibition, most hits filed as inhibitors | 360,000 compounds, 6.9% hits | AID 588342;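 also: plate controls were vehicle for no effect and reference inhibitor for full effect; nearly all actives have a fitted effect of over 55% in size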
# Target sequence (P08659 whole entry, looked up): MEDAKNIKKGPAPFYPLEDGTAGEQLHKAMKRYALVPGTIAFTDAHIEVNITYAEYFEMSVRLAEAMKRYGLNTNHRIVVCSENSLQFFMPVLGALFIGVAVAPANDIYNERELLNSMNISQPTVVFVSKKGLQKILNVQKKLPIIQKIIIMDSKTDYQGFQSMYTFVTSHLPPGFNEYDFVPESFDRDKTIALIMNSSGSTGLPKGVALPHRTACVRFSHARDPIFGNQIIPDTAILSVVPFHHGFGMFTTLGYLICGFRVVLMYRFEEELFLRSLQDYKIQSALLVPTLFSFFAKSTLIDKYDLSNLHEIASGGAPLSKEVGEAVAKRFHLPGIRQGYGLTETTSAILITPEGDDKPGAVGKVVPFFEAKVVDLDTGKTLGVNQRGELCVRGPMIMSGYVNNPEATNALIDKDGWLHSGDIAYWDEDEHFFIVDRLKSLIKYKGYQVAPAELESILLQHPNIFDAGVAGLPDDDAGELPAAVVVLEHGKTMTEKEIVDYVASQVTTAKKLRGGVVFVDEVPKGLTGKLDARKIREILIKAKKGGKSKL
#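 Purified P. pyralis luciferase (10nM final) with 10uM D-luciferin and 10uM ATP (Km levels) in 50mM Tris acetate pH 7.5, 10mM Mg acetate, 0.01% Tween-20, 0.05% BSA; qHTS 6-point titration, ~60 µM downward; luminescence read.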
# NPC1 prom act – NPC1 promoter activation | 320,000 compounds, 2.4% hits | Potency, µM (series often up to 9.22 µM), without a hit: at the highest dose activation, usual class: activators | AID 485313 | Huh7 NPC1 promoter luciferase reporter, 24 h; also: % of control where 0% means no effect; nearly all actives have a fitted effect of over 60% in size
#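 Luminescence read-out of NPC1 promoter-driven luciferase in stably transfected Huh7 cells; compounds delivered in DMSO and left 24 h at 37C, 5% CO2, qHTS titration format.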
# Rab9 promoter act – activators of Rab9 promoter; Potency, µM (doses to about 9.22 µM), without a hit: at the top dose activation, negative = inhibition, most hits filed as activators; Huh7 Rab9 promoter-luciferase reporter, luminescence, 24 h; AID 485297; 320,000 compounds, 2.8% hits; also: % of control where 0% means no effect; nearly all actives have a fitted effect of over 60% in size
#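 Steps: seed 1500 Huh7 Rab9-luc cells per well, rest 2 h at 37 °C; add compound in DMSO; incubate 24 h; add luciferase reagent, 10 min ambient; read luminescence.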
# Starred values were filed as active, the others as inactive; ? = inconclusive; · = no result given; ! = not confirmed by another sample. Unless noted, calls follow the shape of the dose curve; as a rule, active = well fitted curve in the direction sought with a large enough effect; inconclusive = small, poorly fitted or top-dose-only effect, or another doubt; inactive = no such curve, though single readings can be large; an effect the other way counts as inactive or inconclusive. Potency is read from the fitted curve at half-maximal effect.
SMILES,ELG1 genotoxic,uPA surface inh,SMN2 splice enh,FLuc counter,NPC1 prom act,Rab9 promoter act
CC1=NN(c2ccccc2)C(=O)/C1=C\c1cc(C)n(C)c1C,-7%,10%,·,7.6µM*,14%,4%
COc1ccc(/C=N/OC(=O)Nc2ccccc2OC)cc1,?,-11%,16µM*,8.5µM*,1%,?
Cc1cccc(OCC(=O)N2CCC(c3ccccc3)C2)c1 (stereo not drawn),21µM*,-7%,16µM*,13µM*,3.2µM*,2.8µM*
O=C(Nc1ccccc1C(=O)O)c1ccccc1,17%,-3%,12%,?,2%,-3%
O=C1c2ccc3c4c(ccc(c24)C(=O)N1CCCCO)C(=O)N(CCCCO)C3=O,-9%,2.5µM*,-83%,-8%,-37%,-44%
O=C(CCc1ccccc1)NCc1ccc2c(c1)OCO2,-6%,2%,·,0%,0%,2%
CCN(CC)S(=O)(=O)c1ccc(N2CCOCC2)c(NC(=O)c2[nH]c(C)c(C(C)=O)c2C)c1,10µM*,-7%,·,·,·,·
CC(C)C(=O)Nc1ccc(-c2nnc(-c3ccccc3)o2)cc1,?,2%,·,2.4µM*,0.32µM*,0.32µM*
COc1ccc(/C=N/NC(=O)Cc2ccc(Cl)cc2)cc1OC,?,-12%,-3%,-16%,1%,-1%
Cc1nc2c(s1)sc1ccccc12,13%,0%,-6%,24µM*,12%,7%
O=C(CSc1nc2ccccc2o1)Nc1ccc(Cl)cc1,?,-6%,11%,3%,-1%,-2%
COc1ccc(Cl)cc1C(=O)Nc1ccc2oc(-c3ccc(C(C)(C)C)cc3)nc2c1,·,·,-5%,9.5µM*,·,·
CCCN1Cc2cccc(C(=O)Nc3ccc(OC)c(OC)c3)c2C1=O,·,-1%,·,·,·,·
C=CCN=c1scc(-c2ccccc2)n1/N=C/c1ccccn1,?,0.4µM*!,4.5µM*,2.4µM*,2µM*,1.3µM*
C=CC(=O)CC,·,·,6%,·,·,·
O=C(CCN1C(=O)/C(=C/c2ccc(F)cc2)SC1=S)Nc1cc([N+](=O)[O-])ccc1O,-4%,11%,·,12µM*,0%,6%
CCOc1ccc(NC(=O)/C(C#N)=C/c2cn(CC(=O)O)c3ccccc23)cc1,1%,-1%,·,19µM*,0%,-2%
Cc1cccnc1NC(=O)Cn1nc([N+](=O)[O-])cc1C,1%,-1%,13%,-1%,-1%,-11%
COc1ccc(NC(=O)c2ccc3c(c2)N(C)CCS3)cc1,?,-27%,·,3.4µM*,2µM*,4µM*
O=C(NC(=S)NC(CO)Cc1ccccc1)c1ccc(F)cc1 (stereo not drawn),?,-1%,·,0%,1.3µM*,4µM*
O=C(Nc1ccc(Br)cc1)c1cc(-c2ccc3c(c2)OCO3)on1,4%,6%,·,-2%,-9%,-11%
CCCCn1c(=O)c2oc3ccccc3c2n(Cc2cccc(F)c2)c1=O,·,·,·,0%,·,·
Cc1ccc(Cl)cc1-n1c(CCC(=O)O)ccc1-c1cccs1,·,·,-5%,?,·,·
COc1ccc(Cl)cc1NC(=O)CN(C)CC(=O)Nc1cc(OC)c(OC)c(OC)c1,-9%,3.5µM*,·,-1%,-31%,-16%
CCOc1ccc(CN2C(=O)c3ccccc3Sc3ccc(C(=O)N4CCN(C)CC4)cc32)cc1,·,·,4%,-12%,·,·
SMILES,ELG1 genotoxic,uPA surface inh,SMN2 splice enh,FLuc counter,NPC1 prom act,Rab9 promoter act
Cc1cc(-n2c(C)cc(C(=O)COc3cccnc3[N+](=O)[O-])c2C)no1,3%,-23%,·,-7%,6%,11%
CN(C)c1ccc(CNC(=O)C2CCN(Cc3cc4ccccc4n3Cc3ccccc3)CC2)cc1,·,·,·,5%,·,·
O=C(O)c1ccc(/C=N/Nc2ccc(F)cc2F)cc1,?,-2%,1.8µM*,0.54µM*,0.32µM*,0.11µM*
O=C(OCC(=O)N1CCOCC1)c1ccc(Br)cc1,22%,-1%,·,-19%,16%,16%
COc1cccc2cc(C(=O)Oc3ccccc3)c(=O)oc12,2%,3%,·,12µM*,-3%,-2%
Cc1ccc(S(=O)(=O)N2CCOCC2)cc1NC(=O)CSc1nc(N)cc(N)n1,2%,11%,·,3%,0%,-6%
COc1ccc2c(c1)c(=O)c(C(=O)c1ccc(F)cc1)cn2CC(=O)Nc1ccc2c(c1)OCO2,·,·,3%,-2%,·,·
O=C(CSc1ccc(-c2ccccn2)nn1)N1CCc2ccccc21,11%,-2%,12%,?,5%,16%
O=C(Nc1cccc(Br)c1)c1cc(S(=O)(=O)N2CCCCC2)c[nH]1,·,·,·,-1%,·,·
O=C(NC(=S)NNC(=O)c1ccccc1O)c1ccc(F)cc1,2%,-14%,·,27µM*,0%,3%
CC(C)C(=O)N1CCN(c2nc(-c3ccc(Cl)cc3)cs2)CC1,3%,?,·,-1%,-6%,-6%
O=C(c1cc(C(F)(F)F)cc(C(F)(F)F)c1)N1CCC[C@@]2(CCN(Cc3ccncc3)C2)C1,·,·,-3%,·,·,·
COc1cccc(NC(=O)c2cnn(-c3ccccc3)c2C)c1,1.8µM*,10µM*,·,1.5µM*,?,13µM*
CCOc1ncccc1C(=O)OCC(=O)c1ccccc1Br,4%,-3%,17%,13µM*,1%,0%
CC(=O)N1CCC2(CC1)CN(C(c1ccccc1)c1ccccc1)C2,·,·,0%,·,·,·
Cc1ccc(C(=O)Nc2nc3ccccc3s2)s1,?,·,-14%,0.54µM*,0.63µM*,0.4µM*
CC(=O)c1sc(NC(=O)c2oc3ccc(F)cc3c2C)nc1C,18%,?,·,1.9µM*,2.2µM*,2.8µM*
COC(=O)c1nn(-c2ccc(-c3ccccc3)cc2)cc1O,13%,-14%,?,0.34µM*,?,?
O=C(Nc1cccc(S(=O)(=O)Nc2ccc(Cl)cc2)c1)c1ccc(Cl)nc1,0%,5µM*,·,3%,-21%,-23%
Cc1cc(C(=O)COC(=O)c2ccccc2Br)c(C)n1CC1CCCO1 (stereo not drawn),?,-14%,·,0.11µM*,-30%,-34%
CCOC(CNC(=O)c1ccc2nc(N3CCC(C)CC3)sc2c1)OCC,?,-1%,-52%,17µM*,?,?
CCCC(c1nnnn1CS(=O)(=O)c1ccc(C)cc1)N1CCN(CC)CC1 (stereo not drawn),0%,3%,·,2%,-1%,-2%
